TDP1 cell CPT: DT40-hTDP1 cell growth loss with CPT | Potency, µM (highest dose often 46.2 µM), inactives show top-dose activity change, negative = growth inhibition, usual class: inhibitors | 12% of 420,000 active | chicken DT40 Tdp1-/-;hTDP1 cells + 20 nM CPT, ATP luminescence, 48 h; further: potency means the concentration at half of the fitted maximal effect; on the % scale 0 is the no-effect control and ±100 the full control effect; nearly all actives have a fitted effect of over 55% in size
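Chicken DT40 Tdp1-/- cells complemented with human TDP1, 400 cells/well, exposed to compounds plus 20 nM camptothecin for at least 48 h at 37 C; viability read as ATP content by CellTiter-Glo luminescence.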
IL1B secr inh: blocks inflammasome-driven IL-1 beta release | 4.7% of 360,000 active | THP-1 LPS/ATP IL-1B secretion, AlphaLISA, 16 h; stronger effect = lower value | activity change, % at 57.5 µM; in the data active means activity change below about -50%; inconclusive means mostly about -30% to -49%; further: on the % scale 0 is the no-effect control and ±100 the full control effect
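THP-1 cells pretreated 1 hr with compounds (up to 57.5 uM final), then stimulated with LPS (250 ng/mL final) plus ATP (1.25 mM final); secreted IL-1B measured by AlphaLISA after 16 hr, decreased signal indicating inhibition.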
DT40 TDP1 no CPT: qHTS for Inhibitors of human tyrosyl-DNA phosphodiesterase 1 (TDP1): qHTS in cells in absence of CPT; DT40 Tdp1-/- hTDP1 cells, no CPT, ATP luminescence, 48 h; Potency, µM (doses to about 46.2 µM), inactives show top-dose activity change, negative = growth inhibition, actives largely listed as inhibitors; 15% of 420,000 active; further: potency means the concentration at half of the fitted maximal effect; on the % scale 0 is the no-effect control and ±100 the full control effect; nearly all actives have a fitted effect of over 55% in size
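Luminescent ATP content (CellTiter-Glo) served as the growth readout. Knockout chicken DT40 cells expressing human TDP1 were exposed to compounds without camptothecin for a minimum 48 hr at 37 °C.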
TDP1 block: inhibitors of human tyrosyl-DNA phosphodiesterase TDP1 | AID 485290 | recombinant TDP1, AlphaScreen DNA substrate cleavage | 0.28% of 350,000 active | Q9NUW8 | Potency, µM (doses to about 130 µM), for inactives: at the highest dose activity change, negative = inhibition, hits mostly inhibitors; further: potency means the concentration at half of the fitted maximal effect; on the % scale 0 is the no-effect control and ±100 the full control effect; nearly all actives have a fitted effect of over 40% in size
Target sequence (Q9NUW8 whole entry, looked up): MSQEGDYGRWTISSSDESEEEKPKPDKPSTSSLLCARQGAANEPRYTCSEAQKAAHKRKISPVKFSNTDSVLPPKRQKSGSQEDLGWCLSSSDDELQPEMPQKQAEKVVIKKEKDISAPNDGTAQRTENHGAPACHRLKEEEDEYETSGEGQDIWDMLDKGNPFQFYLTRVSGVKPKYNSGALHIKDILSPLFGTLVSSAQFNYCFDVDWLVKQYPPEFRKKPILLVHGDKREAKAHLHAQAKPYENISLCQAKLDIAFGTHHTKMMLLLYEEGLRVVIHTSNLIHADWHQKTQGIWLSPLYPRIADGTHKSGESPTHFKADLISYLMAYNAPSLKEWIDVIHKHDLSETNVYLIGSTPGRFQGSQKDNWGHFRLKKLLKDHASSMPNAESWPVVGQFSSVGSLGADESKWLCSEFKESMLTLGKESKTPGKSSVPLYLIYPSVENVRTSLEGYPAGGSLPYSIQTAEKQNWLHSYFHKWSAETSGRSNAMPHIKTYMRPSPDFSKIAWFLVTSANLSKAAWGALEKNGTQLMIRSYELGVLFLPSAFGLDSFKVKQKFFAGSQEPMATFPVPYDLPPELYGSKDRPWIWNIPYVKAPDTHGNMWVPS
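E. coli-derived human Tdp1, 1 nM final. Cpd preinc 15 min RT; substrate 15 nM final, 5 min RT; AS bead mix 10 ug/ml final, 10 min RT. Signal loss = tyrosine-FITC cleavage. No-enzyme wells = max signal.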
TGFb inhibitor: TGF-b pathway inhibition; HepG2 CAGA-GFP TGF-b/SMAD3 reporter, GFP fluorescence, 18 h; TGF-beta stimulated, 500 pg/mL final; Potency, µM (titrated, usually from 46.1 µM), for inactives: at the highest dose activity, negative = inhibition, hits mostly inhibitors; 1.2% of 410,000 active; AID 588855; further: potency means the concentration at half of the fitted maximal effect; on the % scale 0 is the no-effect control and ±100 the full control effect; nearly all actives have a fitted effect of over 65% in size
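Using HEPG2 CAGA-GFP reporter cells at 1000 cells/well, we pinned test compounds, stimulated with recombinant TGF-beta (500 pg/mL final) and measured total well GFP after 18 h.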
HepG2 tox: counter-screen for TGF-b inhibitors: cytotoxicity in HepG2 cells; HepG2 CAGA-GFP viability, ATP luminescence, 18 h; Potency, µM (doses to about 46.1 µM), for the others: at the top dose activity change, negative = cytotoxicity, most hits filed as cytotoxic; AID 588856; 0.76% of 410,000 active; further: potency means the concentration at half of the fitted maximal effect
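CellTiter-Glo luminescence gave cytotoxicity after 18 hours at 37 degrees C. The cells were HepG2 CAGA-GFP in 1% FBS DMEM, stimulated with 500 pg/mL TGF-beta after compound addition. %Activity was normalised to no-cell wells (complete cell-killing) and DMSO (no toxicity), and curves were fitted and classified.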
Starred values were filed as active, the others as inactive; u = inconclusive; x = no result given; [ ] = remark or other dose. This is a sample that favours compounds with a hit; in the whole collection about 18% have one here. Unless noted, the call rests on the fitted dose curve; in most records, active means well fitted curve in the direction sought with a large enough effect; inconclusive means small, poorly fitted or top-dose-only effect, or another doubt; inactive means no such curve, though single readings can be large; an effect the other way counts as inactive or inconclusive.

SMILES	TDP1 cell CPT	IL1B secr inh	DT40 TDP1 no CPT	TDP1 block	TGFb inhibitor	HepG2 tox
CCOC1=C2[C@@H](CN(S(=O)(=O)c3ccc(C)cc3)[C@H]2c2ccccc2Cl)[C@H]2C(=O)N(C)C(=O)[C@H]2C1	25.9µM*	-0.4	16.4µM*	x	-0.2%	-3.1%
NC(=O)Nc1ccc(C(=O)OCC(=O)N2CCc3ccccc3C2)cc1	-18.9%	-28.4	16.4%	3.8%	12.8%	-1.5%
CCc1cccc(C)c1NC(=O)CN1C(=O)c2ccccc2Sc2ncccc21	u	x	u	5.1%	14.4%	-12.0%
Cc1ccc(S(=O)(=O)Nc2ccc(NS(=O)(=O)c3ccc(C)cc3)c3ncccc23)cc1	x	x	x	21.5%	x	x
CCOc1ccc(NC(=S)NC(=O)c2c(Cl)cnn2CC)c([N+](=O)[O-])c1	3.5%	-15.1	-3.6%	5.3%	-6.7%	2.7%
Cc1ccc(Nc2c([N+](=O)[O-])ccc3c2=NC2(CCCCC2)N=3)cc1	16.4µM*	27.8	23.1µM*	11.8%	1.0%	-7.9%
CCN(CC)C(=O)c1sc2c(c1C)c(=O)n(CCc1ccccc1)c(=O)n2Cc1ccc(C)cc1	20.6µM*	x	u	5.4%	u	-32.5%
CCCc1c(C(=O)N/N=C(\C)c2ccccn2)nnn1-c1nonc1N	2.59µM*	97.7	1.64µM*	x	-1.3%	10µM*
CCOC(=O)c1cccc(NC(=O)CSc2ncc3c(n2)-c2ccccc2N(C)S3(=O)=O)c1	-1.2%	x	-4.4%	5.3%	-0.1%	-1.0%
O=C(Nc1ccccc1)c1cc(S(=O)(=O)N2CCCCC2)ccc1N1CCOCC1	-29.0%	-28.7	-17.9%	-0.6%[56.1 µM]	5.4%	-0.2%
O=C(CSc1ccc(-c2ccccn2)nn1)NCc1ccc(F)cc1	14.4%	69.9	-7.8%	2.5%	u	2.4%
N#Cc1ccc(-c2nc3ccc(Cl)cn3c2Cc2ccccc2C(F)(F)F)cc1	u	-16.1	u	x	u	-19.2%
Cc1ccccc1OCC(O)CN1CCN(CCN2C(=O)c3cccc4cccc(c34)C2=O)CC1 (configuration not stated)	u	-87.4*	u	-3.4%	1.8%	-37.8%
Cn1c(=O)c2c(ncn2CC(O)CNc2cccc(Cl)c2)n(C)c1=O (configuration not stated)	u	15.8	u	-2.6%	-0.2%	-15.5%
Fc1ccccc1COc1cccc(/C=N/n2cnnc2)c1	-33.7%	-7.1	2.8%	-2.1%	35.3%	-13.5%
O=C(NCc1cccnc1)c1ccc(COc2ccccc2Cl)o1	u	0.0	13µM*	0.0%	-13.0%	-21.9%
CCOC(=O)C1CCN(C(=O)C2COc3ccccc3O2)CC1 (configuration not stated)	u	6.9	3.0%	7.1%	28.9%	-0.2%
COc1ccc(C(=O)Nc2cccc(OC)c2)cc1	-26.2%	-13.2	u	-4.0%	8.7%	-42.1%
CCOC(=O)c1cnc2ccc(OCC)cc2c1NCCCN1CCOCC1	18.4µM*	-53.3*	18.4µM*	2.3%	-15.5%	-36.4%
Oc1ccc(NCc2cccc(OCc3ccccc3)c2)cc1	14.6µM*	57.5	20.6µM*	8.1%	-10.7%	-11.6%
Cc1ccccc1OCC(=O)NC(=S)Nc1ccc(S(=O)(=O)NC2CCCCC2)cc1	u	-5.2	13µM*	-4.0%	u	-4.0%
Cc1cccc(N2CCN(C(=O)CCC(=O)NNc3nc4ccccc4c4nc(C)nn34)CC2C)c1 (configuration not stated)	18.4µM*	x	23.1µM*	6.9%	u	-29.3%
CCOc1ccc2oc(C(=O)N3CC(C)OC(C)C3)c(C)c2c1 (configuration not stated)	u	28.6	-29.5%	5.7%	7.3%	-0.4%
CN(Cc1c(F)cccc1Cl)C(=O)c1ccc2ccccc2n1	u	14.3	u	17.8%	-5.4%	-7.9%
CCN1CCCC(OC(=O)c2cc(-c3ccc(C)cc3)nc3ccccc23)C1 (configuration not stated)	u	-147.2*	16.4µM*	8.0%	-11.9%	-40.1%
SMILES	TDP1 cell CPT	IL1B secr inh	DT40 TDP1 no CPT	TDP1 block	TGFb inhibitor	HepG2 tox
CCN(CC)c1ccc(CNc2ccc3c(c2)ncn3CC)cc1	u	-96.0*	-26.3%	x	1.0%	-9.0%
CC1Cc2ccccc2N1C(=O)c1ccc(F)c(S(=O)(=O)N2CCOCC2)c1 (configuration not stated)	u	20.0	u	0.9%	-32.1%	1.8%
CCOc1ccc(CN2CCc3nc(N4CCN(c5ccccn5)CC4)ncc3C2)cc1OC	23.1µM*	x	23.1µM*	-6.2%	u	-61.0%
CCOc1ccc(CNC(=O)c2ccc3c(c2)c(C)c(C)n3Cc2ccccc2)cc1OC	11.6µM*	x	14.6µM*	10.5%	0.0%	-53.6%
COc1ccc(S(=O)(=O)N(C)C[C@H]2Oc3c(NC(=O)Nc4ccccc4)cccc3C(=O)N([C@H](C)CO)C[C@@H]2C)cc1	u	0.0	u	x	u	5.5%
Cc1ccccc1OCC(=O)Nc1ccc2nc(SCC(=O)N3CCCC3)sc2c1	16.4µM*	x	14.6µM*	1.6%	-1.4%	-28.6%
O=C(Nc1ccc(F)cc1F)c1ccc(-n2cnnc2)cc1	-7.9%	x	-9.3%	-2.2%	-13.1%	5.1%
O=C(CS(=O)(=O)c1cccc2nsnc12)Nc1ccc(F)cc1F	-27.4%	x	3.1%	-4.7%	-12.3%	-21.5%
CC(=O)N[C@@H](CC(=O)N[C@@H](CCC(=O)O)C(=O)O)C(=O)O	-8.3%	x	-7.2%	x	x	x

Bioassay records: PubChem BioAssay, National Center for Advancing Translational Sciences (NCATS)
